About 970 (3.9%) of roughly 25,000 compounds were called active. Another 8% or so got no clear call; they are omitted. The rule behind the calls is not given here. For the sample, actives were picked, then their nearest neighbours and some compounds at random.
Experiments:
Experiment in all cases: Primary Screen for Target Class Profiling of Small Molecule Inhibitors of Methyltransferases
[1] = molecular target: Catechol O-methyltransferase (Homo sapiens) (UniProt P21964); conditions: purified enzyme, MTase-Glo SAH luminescence; activity change, negative = inhibition: at 40 µM, stronger effect = lower value; outcome: 40 uM
Text: (§1) PI: Matthew D. Hall Ph.D. and Quinlin M. Hanson Ph.D.
(§2) National Center for Advancing Translational Sciences (NCATS)
(§3) National Institute of Health (NIH), Rockville, MD
(§4) Target class profiling (TCP) is a chemical biology approach amenable to investigating understudied biological targets. TCP is achieved by developing a generalizable assay platform and applying it to screen a curated set of compound libraries against representative members of a target class. Small molecule methyltransferases (SMMTase) are a subclass of methyltransferase that act on metabolites to modulate signaling pathways, metabolize xenobiotics, or balance the available methyl pool. We screened four curated libraries totaling 27,574 unique compounds against the SMMTases nicotinamide N-methyltransferase (NNMT), phenylethanolamine N-methyltransferase (PNMT), histamine N-methyltransferase (HNMT), glycine N-methyltransferase (GNMT), catechol O-methyltransferase (COMT), and guanidinoacetate N-methyltransferase (GAMT). The data generated by this TCP can be leveraged for informed tool molecule development. For example, in the associated publication we identified a chemotype of HNMT-selective inhibitors. Additionally, we identified a putative SMMTase-selective inhibitor with potential as a tool molecule for studying broader methyltransferase biology.
(§5) High-through put screening assays were developed at the National Center for Advancing Translational Science (NCATS) for the enzymes NNMT, PNMT, HNMT, GNMT, COMT, and GAMT. Enzymatic activity was measured as a function of SAM cofactor conversion using the MTase Glo kit (Promega) for all enzymes. All assays were performed in 1536-well format with substrates and SAM concentrations at KM values. Enzyme concentration and assay timing were optimized for 10-20% SAM conversion. Initial screening of 27,574 compounds was done as single-point assays using the highest compound concentration (40 uM). […] These compounds were replated in 11-point dose response and assayed against NNMT, PNMT, HNMT, GNMT, COMT, GAMT, and a counter-assay. The IC50 and efficacy (maximal response) values were determined for each dose-response curve. These values are also accounted for in the area under the curve (AUC) values.
(§6) PROTOCOL TABLE (as described by Inglese J, Shamu CE and Guy RK. 2007)
(§7) SEQUENCE No. (e.g., 1, 2, 3, etc.); […] (e.g., Cells, Incubation, Reagent, etc.); VALUE; DESCRIPTION.
(§8) 1; Reagent; 2 uL; SMMTase Enzyme (2x) in reaction buffer, columns 1- 48.
(§9) 2; Reagent; 1 uL; SAM (4x) in reaction buffer, columns 1-48.
(§10) 3; Controls; 23 nL; DMSO in column 4; sinefungin in DMSO (0 uM - 40 uM) in 7-point 1:2 dilution series (n = 2) in column 2.
(§11) 4; Compounds; 23 nL; Columns 5-48.
(§12) 5; Reagent; 1 uL; Substrate (4x) in reaction buffer, columns 2-48.
(§13) 6; Time; 20-30 min; Incubation.
(§14) 7; Reagent; 1 uL; MTase-Glo reagent (5X), columns 1-48.
(§15) 8; Time; 30 min; Incubation.
(§16) 9; Reagent; 5 uL; MTase-Glo Detection reagent, columns 1-48.
(§17) 10; Time; 30 min; Incubation, luminescence evolution.
(§18) 11; Detection; Luminescence; ViewLux uHTS Microplate Imager (PerkinElmer).
(§19) NOTES (numbers refer to Sequence numbers above)
(§20) 1, 2, 5. White Medium Binding Greiner 1536-well plates (Cat #789175-F, Greiner Bio-One, Monroe, NC); Reaction buffer: 50 mM Tris, pH 8.0, 3 mM MgCl2, 1 mM EDTA, 50 mM NaCl, 1 mM DTT, and 0.1 mg/mL BSA. Evaporation was prevented by covering assay plates with metal lids containing holes to allow gas diffusion.
(§21) 1. Six SMMTase were profiled: HNMT, GNMT, PNMT, COMT, NNMT, GAMT
(§22) 5. The corresponding substrate was used for each enzyme: HNMT - 5.3 uM Histamine; GNMT - >500 uM Glycine; PNMT - 16.2 uM Norephinephrine; COMT - 13.7 uM Norephinephrine; NNMT - 3.8 uM Nicotinamide; GAMT - 2.5 uM Guanidinoacetate.6, 8, 10. Room temperature
(§23) 6. Final reaction conditions: 10 nM COMT, 5 uM SAM, 15 uM norepinephrine, 50 mM Tris, pH 8.0, 3 mM MgCl2, 1 mM EDTA, 50 mM NaCl, 1 mM DTT, and 0.1 mg/mL BSA; refer to tables 2 and S1 for specific timing.
8. […]

[2] = molecular target: Glycine N-methyltransferase (Homo sapiens) (UniProt Q14749); conditions: purified enzyme, MTase-Glo SAH luminescence; measured here: GNMT inhibition; at 40 µM; stronger effect = lower value
Text: as §1, §2, §3, §4, §5, §6, §7, §8, §9, §10, §11, §12, §13, §14, §15, §16, §17, §18, §19, §20, §21, §22, §23
8. […]

[3] = molecular target: Guanidinoacetate N-methyltransferase (Homo sapiens) (UniProt Q14353); conditions: purified enzyme, MTase-Glo SAH luminescence; measured here: GAMT inhibition; at 40 µM; stronger effect = lower value
Text: as §1, §2, §3, §4, §5, §6, §7, §8, §9, §10, §11, §12, §13, §14, §15, §16, §17, §18, §19, §20, §21, §22, §23
8. […]

[4] = molecular target: Histamine N-methyltransferase (Homo sapiens) (UniProt P50135); conditions: purified enzyme, MTase-Glo SAH luminescence; measured here: HNMT inhibition; at 40 µM; stronger effect = lower value
Text: as §1, §2, §3, §4, §5, §6, §7, §8, §9, §10, §11, §12, §13, §14, §15, §16, §17, §18, §19, §20, §21, §22, §23
8. […]

[5] = molecular target: Nicotinamide N-methyltransferase (Homo sapiens) (UniProt P40261); conditions: purified enzyme, MTase-Glo SAH luminescence; measured here: NNMT inhibition; at 40 µM; stronger effect = lower value
Text: as §1, §2, §3, §4, §5, §6, §7, §8, §9, §10, §11, §12, §13, §14, §15, §16, §17, §18, §19, §20, §21, §22, §23
8. […]

[6] = molecular target: Phenylethanolamine N-methyltransferase (Homo sapiens) (UniProt P11086); conditions: purified enzyme, MTase-Glo SAH luminescence; measured here: PNMT inhibition; at 40 µM; stronger effect = lower value
Text: as §1, §2, §3, §4, §5, §6, §7, §8, §9, §10, §11, §12, §13, §14, §15, §16, §17, §18, §19, §20, §21, §22, §23
8. […]
% is set by controls: 0 for no effect and ±100 for the full control effect.

Histamine N-methyltransferase (Homo sapiens), sequence (P50135 whole entry, looked up): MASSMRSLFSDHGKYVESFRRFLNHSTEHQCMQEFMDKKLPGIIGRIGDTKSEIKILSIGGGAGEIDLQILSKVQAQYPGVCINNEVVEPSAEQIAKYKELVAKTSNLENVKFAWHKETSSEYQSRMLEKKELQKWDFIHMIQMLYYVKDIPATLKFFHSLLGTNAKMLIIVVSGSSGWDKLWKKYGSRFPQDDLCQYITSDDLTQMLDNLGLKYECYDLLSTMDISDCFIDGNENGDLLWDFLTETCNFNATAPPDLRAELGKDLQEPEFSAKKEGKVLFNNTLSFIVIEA
Catechol O-methyltransferase (Homo sapiens), sequence (P21964 whole entry, looked up): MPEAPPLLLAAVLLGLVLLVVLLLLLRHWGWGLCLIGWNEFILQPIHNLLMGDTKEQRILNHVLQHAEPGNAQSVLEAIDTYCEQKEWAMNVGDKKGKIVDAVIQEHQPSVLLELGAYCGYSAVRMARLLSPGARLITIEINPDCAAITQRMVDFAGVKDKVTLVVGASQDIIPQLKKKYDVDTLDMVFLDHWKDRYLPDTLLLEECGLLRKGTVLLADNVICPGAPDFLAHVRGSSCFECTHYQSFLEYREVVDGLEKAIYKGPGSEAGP
Phenylethanolamine N-methyltransferase (Homo sapiens), sequence (P11086 whole entry, looked up): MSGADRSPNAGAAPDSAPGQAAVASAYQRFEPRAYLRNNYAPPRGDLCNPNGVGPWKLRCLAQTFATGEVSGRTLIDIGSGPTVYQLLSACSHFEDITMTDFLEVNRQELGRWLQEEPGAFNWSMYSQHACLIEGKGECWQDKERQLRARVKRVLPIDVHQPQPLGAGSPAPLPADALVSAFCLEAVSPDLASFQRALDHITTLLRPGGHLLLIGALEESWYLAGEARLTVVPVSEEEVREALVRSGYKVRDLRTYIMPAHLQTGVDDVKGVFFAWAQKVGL
Glycine N-methyltransferase (Homo sapiens), sequence (Q14749 whole entry, looked up): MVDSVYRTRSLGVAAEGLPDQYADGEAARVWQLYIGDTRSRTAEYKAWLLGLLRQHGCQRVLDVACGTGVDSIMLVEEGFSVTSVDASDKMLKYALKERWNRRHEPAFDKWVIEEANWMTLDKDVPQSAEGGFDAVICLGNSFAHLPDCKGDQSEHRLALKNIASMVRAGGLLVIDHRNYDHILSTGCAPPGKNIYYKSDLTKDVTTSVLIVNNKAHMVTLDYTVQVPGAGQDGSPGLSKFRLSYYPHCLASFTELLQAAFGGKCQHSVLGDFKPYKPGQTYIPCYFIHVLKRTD
Nicotinamide N-methyltransferase (Homo sapiens), sequence (P40261 whole entry, looked up): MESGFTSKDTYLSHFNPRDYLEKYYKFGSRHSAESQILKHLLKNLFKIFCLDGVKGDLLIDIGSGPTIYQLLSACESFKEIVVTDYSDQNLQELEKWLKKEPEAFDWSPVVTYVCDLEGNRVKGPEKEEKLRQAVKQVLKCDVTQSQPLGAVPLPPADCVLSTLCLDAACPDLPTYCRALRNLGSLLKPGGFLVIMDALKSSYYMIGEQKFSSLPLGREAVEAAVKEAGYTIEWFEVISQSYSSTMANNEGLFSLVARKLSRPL

SMILES	activity change, negative = inhibition [1]	activity change, negative = inhibition [2] [%]	activity change, negative = inhibition [3] [%]	activity change, negative = inhibition [4] [%]	activity change, negative = inhibition [5] [%]	activity change, negative = inhibition [6] [%]
O=C(O)C1=NOC2CN([S+](=O)([O-])c3cc(C(F)(F)F)cc(C(F)(F)F)c3)CC12 (configuration not stated)	0.473% (inactive)	0.245	-0.074	1.51	-7.33	-0.67
C=CCn1c(=O)c2ccc(C(=O)NC(C)C)cc2n2c(=O)n(CC(=O)NCc3ccccc3)nc12	0.329% (inactive)	7.7	1.61	12.5	0.93	4.28
CC1=C[C@@H](CNS(=O)(=O)c2cccc(C#N)c2)[C@H](C(C)C)C[C@H]1CC(=O)N(C)Cc1cccnc1	-5.31% (inactive)	-4.49	-3.45	-4.55	-23.9	-6.65
CCc1cccc(NC(=O)Cn2c(=O)oc3cc(S(=O)(=O)N4CCC(C)CC4)ccc32)c1	0.729% (inactive)	-4.13	4.45	-8.18	-16.8	-14.1
CN(C)CCN(C)[C@H]1[C@@H]2OC[C@@H](O2)[C@@H](NCc2ccc(N(C)C)cc2)[C@@H]1O	2.76% (inactive)	0.488	1.19	0.035	-5	0.902
CCOc1ccc(N2C(=O)c3cc(-c4ccc(OC)cc4)nn3CC2(C)C(=O)NCc2ccccc2OC)cc1 (configuration not stated)	4.86% (inactive)	7.45	4.82	9.26	5.96	0.163
Cc1ccc(N2C(=O)c3cc(-c4ccco4)nn3CC2(C)C(=O)NC2CCCCC2)cc1Cl (configuration not stated)	-4.47% (inactive)	-10.8	2.7	-6.61	-7.94	-7.34
O=c1c2ccccc2n2c(=O)n(Cc3cccc(F)c3)nc2n1CCc1ccccc1	-1.7% (inactive)	-7.42	-7.2	8.21	-7.17	-9.52
C=C(C)Cn1c(=O)[nH]c2ccccc21	7.05% (inactive)	-1.89	0	7.74	13.6	4.12
COc1ccc(CN2C(=O)c3ccc(-c4ccco4)n3CC2(C)C(=O)NC2CCCCCC2)cc1 (configuration not stated)	-2.99% (inactive)	-14.7	0.968	-7.66	-8.88	-4.52
CC(C)Cn1c(=O)c2ccccc2n2c(=O)n(Cc3ccccc3)nc12	2.82% (inactive)	-1.72	0	6.83	-9.64	0.863
CC(C)Cn1c(=O)c2ccccc2n2c(=O)n(Cc3ccccc3Cl)nc12	3.16% (inactive)	2.72	1.02	6.97	-2.52	3.52
Cc1c(NC(=O)c2cc(C(N)=O)nc3cc(F)ccc23)c(C(F)(F)F)nn1Cc1ccc(C#N)cc1	-4.71% (inactive)	-5.91	-2.28	3.43	-13.8	1.39
CC(C)Cn1c(=O)c2ccccc2n2c(CCC(=O)N3CCN(c4cccc(Cl)c4)CC3)nnc12	-9.54% (active)	-27.4	-4.12	-10.4	-53.7	-12.4
CN1CCCN(S(=O)(=O)c2cccs2)c2ccccc21	-6.9% (inactive)	-11.1	-3.04	-16.1	-12.8	-18.8
Cc1ccccc1CN1C(=O)c2cc(-c3cccs3)nn2CC1(C)C(=O)NC1CCCCC1 (configuration not stated)	0.113% (inactive)	-0.305	0	0.259	3.22	-1.18
Cc1nn(-c2ccccc2)c2c1C(C)N(C1CCN(C(=O)NC3CCCC3)C1)C2=O (configuration not stated)	-10.5% (inactive)	-9.42	-11.7	-6.3	-12.4	-12

Source: PubChem BioAssay AID1745853 (National Center for Advancing Translational Sciences (NCATS), 2022)
